Compound activity deposited in PubChem by National Center for Advancing Translational Sciences (NCATS).
JMJD2A Tudor – inhibitors of human JMJD2A Tudor domain | AlphaScreen JMJD2A-Tudor / H3K4me3 peptide binding | Potency, µM (highest dose often 114 µM), without a hit: at the highest dose activity change, negative = inhibition, hits mostly inhibitors | hit rate 4.4% among 390,000 | AID 504339; further: on the % scale 0 is the no-effect control and ±100 the full control effect; nearly all actives have a fitted effect of over 50% in size
L3MBTL1 inh – blocks human L3MBTL1 | hit rate 0.66% among 230,000 | AlphaScreen L3MBTL1–H3K9me1 peptide binding | Q9Y468 | Potency, µM (titrated, usually from 57.1 µM), inactives show at the top dose activity, negative = inhibition, hits mostly inhibitors | AID 485360; further: on the % scale 0 is the no-effect control and ±100 the full control effect; nearly all actives have a fitted effect of over 60% in size
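L3MBTL1 50 nM + b-AHA-H3(1-15)K9me1 75 nM, 30 min RT; compound added, 30 min RT; streptavidin donor/Ni-chelate acceptor beads 10 ug/mL each final, 30 min RT dark; AlphaScreen read.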
HP1b chromo inh – HP1-beta chromodomain-methylated histone interaction inhibition; Potency, µM (highest dose often 114 µM), without a hit: top-dose activity change, negative = inhibition, usual class: inhibitors; AlphaScreen HP1-beta / biotin-H3K9me3 peptide binding; hit rate 0.56% among 390,000; further: nearly all actives have a fitted effect of over 70% in size
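AlphaScreen: HP1-beta (50 nM) preformed 30 min with biotin-H3(1-18)K9me3 peptide (50 nM) in PBS pH 7.4, 0.01% Tween-20. Compound added for 30 min at RT, then streptavidin donor/nickel chelate acceptor beads (10 ug/mL) for 30 min.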
G9a block – inhibitors of human histone lysine methyltransferase G9a. G9a H3K9 monomethylation, AlphaScreen, 2 h. Q96KQ7. hit rate 8.8% among 350,000. Potency, µM (highest dose often 102 µM), without a hit: at the highest dose activity, negative = inhibition, actives largely listed as inhibitors; further: on the % scale 0 is the no-effect control and ±100 the full control effect; nearly all actives have a fitted effect of over 75% in size
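G9a (20 nM) preincubated 15 min RT with compounds, then 500 nM biotinylated H3K9 peptide and 20 uM SAM added; 2 h RT reaction. Monomethyl-H3K9 product detected by AlphaScreen with anti-H3K9me1 antibody, streptavidin donor and anti-rabbit IgG acceptor beads.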
Sfp PPTase inh – blocks B. subtilis Sfp PPTase activity; Q9F4F7; Biochemical Sfp PPTase activity, qHTS; Potency, µM, for the others: largest response in the series, negative = inhibition, usual class: inhibitors; hit rate 3.5% among 310,000; AID 1490;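 further: the enzyme is Sfp with the accession as filed and its product quenches rhodamine fluorescence; 0% = enzyme reaction without inhibitor and -100% = no enzyme wells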
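With Hepes-Na pH 7.6 buffer containing 10 mM MgCl2, Sfp (15 nM) modified BHQ-2-YbbR (12.5 uM) using rhodamine-CoA (5 uM). Two reads 30 minutes apart at 525/598 nm yielded each well's rate.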
BAZ2B inh – BAZ2B (human) inhibition; Q9UIF8; AlphaScreen BAZ2B-H3K14Ac peptide displacement; Potency, µM (series often up to 114 µM), for the others: at the top dose activity change, negative = inhibition, hits mostly inhibitors; hit rate 4.4% among 360,000; further: on the % scale 0 is the no-effect control and ±100 the full control effect; nearly all actives have a fitted effect of over 60% in size
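Multi-concentration screen (max 110 uM) measuring displacement of acetylated histone H3 peptide from BAZ2B by AlphaScreen, using 50 nM protein, 50 nM peptide and 10 ug/mL streptavidin donor plus Ni-chelate acceptor beads.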
Active calls of the source: *; ? = inconclusive; . = not tested or not shown; [ ] = remark or other dose. Hits are enriched below; roughly 12% of the tested compounds scored in any of these assays. The call rests on the fitted dose curve; in most records, active means well fitted curve in the direction sought with a large enough effect; inconclusive means small, poorly fitted or top-dose-only effect, or another doubt; inactive means no such curve, though single readings can be large; an effect the other way counts as inactive or inconclusive. Potency means the concentration at half of the fitted maximal effect.

SMILES | JMJD2A Tudor | L3MBTL1 inh | HP1b chromo inh | G9a block | Sfp PPTase inh | BAZ2B inh
N#Cc1ccccc1NC(=O)CSc1nc(-c2ccccc2)cc(C(F)(F)F)c1C#N | 1% | . | 59% | 19%[59 µM] | . | 1%
CCCCC1=CC2=C(c3ccco3)C(=O)C(C)(OC(=O)c3ccc(OC)cc3)C(=O)C2=CN1Cc1ccc2c(c1)OCO2 (centres undefined) | -36% | . | ? | ? | ? | -38%
COC(=O)c1ccc(CSc2nc3c(cnn3-c3ccc(C)c(C)c3)c(=O)[nH]2)o1 | 50µM* | -3% | -2% | -6%[59 µM] | 9% | -1%
CCn1cc(C(=O)NCCc2ccccc2)c(=O)c2cc(F)c(N3CCN(C)CC3)cc21 | -11% | 1% | 22% | -26%[59 µM] | -5% | 2%
O=C(c1cccs1)N(Cc1ccccn1)Cc1ccco1 | ? | -4% | -4% | ? | 79µM* | ?
CCN(C(=O)c1cc2c(=O)oc3ccccc3c2s1)c1ccccc1F | 2% | . | 18% | 1%[59 µM] | . | 4%
CC1(OC(=O)CCc2ccccc2)C(=O)C=C2C=C(c3ccc(C#N)cc3)OC=C2C1=O (centres undefined) | . | . | . | . | -6% | .
O=C(c1cccc(C(=O)N2CCN(Cc3ccccc3)CC2)c1)N1CCN(Cc2ccccc2)CC1 | -5% | ? | 30% | ? | 7% | -1%
Cc1ccccc1CC(=O)N1CCN(S(=O)(=O)c2ccc(Cl)s2)CC1 | -10% | 2% | 15% | . | . | .
COc1ccc(-n2c(COc3cccc(C)c3)n[nH]c2=S)cc1 | ? | 1%[2.29 µM] | 18% | 17%[0.501 µM] | 13% | -2%
COc1ccc(CC(=O)Nc2c(C(=O)N3CCN(c4ccccc4OC)CC3)oc3ccccc23)cc1OC | ? | . | 9% | 35µM* | -5% | ?
COc1cccc(C(=O)NN2C(=O)C3C4C=CC(O4)C3C2=O)c1 (centres undefined) | -8% | . | 58% | ? | ? | -2%
Cc1cc(/C=C2/C(=O)N(C)C(=S)N2C)ccc1N1CCCC1 | 14µM* | -5%[11.4 µM] | 35µM* | 8.9µM* | -8% | 14µM*
O=C(NCCC1=CCCCC1)c1ccc2c(c1)ncn2-c1ccc(F)c(F)c1 | -17% | . | -14% | -1%[59 µM] | . | -3%
COc1ccc(-c2csc(N3CCN(C(=O)c4ccccc4)CC3)n2)cc1 | ? | -11% | -18% | 28µM* | -22% | ?
CCOc1ccc(OCC(=O)NCCS(=O)(=O)N2CCN(c3ccc(OC)cc3)CC2)cc1 | -15% | . | 8%[57 µM] | -4%[59 µM] | . | 0%
COc1ccccc1NC(=O)CSc1nc(-c2ccccc2F)nc2cc(=O)[nH]n12 | -31% | . | -15% | -16%[59 µM] | . | ?
Cc1ccc(C)c(CN2C(=O)c3ccccc3S(=O)(=O)c3ccc(C(=O)N(C)C4CCCCC4)cc32)c1 | -14% | . | 37% | ? | . | -25%
N#CCSc1ccsc1C(=O)Nc1ccc(F)cc1 | -8% | -15% | ? | 7.9µM* | ? | 4%
COc1cccc(C(=O)NCCS(=O)(=O)N(C)Cc2ccccc2)c1 | -14% | -1% | 19% | 45µM* | . | 2%
Cc1cc(Cl)cc(Cl)c1OCCN1CCCC1 | 50µM* | 7% | ? | 50µM* | -1% | -9%
CC1=NN(c2ccc(C)cc2C)C(=O)C1C(c1ccccc1O)C1C(=O)N(c2ccc(C)cc2C)N=C1C (centres undefined) | -24% | -4% | 4% | 1%[59 µM] | -6% | -10%
O=[N+]([O-])c1ccc(N2CCN(c3ccccc3Cl)CC2)cn1 | -17% | . | 28% | -33% | 17% | -17%
Cc1nc2[nH]c(=O)[nH]c(=O)c2[nH]1 | . | . | . | . | -17% | .
CC(=O)Nc1ccc(CN2CCCCCCC2)cc1 | 3.2µM* | -6% | ? | -44%[59 µM] | 13% | ?
SMILES | JMJD2A Tudor | L3MBTL1 inh | HP1b chromo inh | G9a block | Sfp PPTase inh | BAZ2B inh
CCn1c(C)cc(/C=C2/SC(=S)N(CC(=O)O)C2=O)c1C | -31% | -11% | 1% | 50µM* | -6% | -32%
Cc1cc(C)n2c(Nc3ccc4c(c3)OCCO4)c(-c3ccc(Cl)cc3)nc2n1 | ? | . | 9% | 1%[59 µM] | . | -4%
Cc1ccccc1CNC(=O)c1ccc(NC(=O)c2nsc3ccccc23)cc1 | -6% | . | 26%[57 µM] | 1%[59 µM] | . | 2%
COc1cc(C(Nc2ccccn2)c2ccc3ccc(C)nc3c2O)cc(OC)c1O (centres undefined) | 50µM* | -11% | ? | ? | 18µM* | 50µM*
CCOC(=O)CSc1ccc2nnc(-c3cccs3)n2n1 | -35% | ? | 39% | 10µM* | -5% | 5%
CCN(CC)c1ccc(-c2nnc(SCC(=O)Nc3ccccc3C#N)n2-c2ccccc2)cc1 | -30% | -15% | 19% | 10µM* | 17% | -29%
CCOC(=O)CCP(=O)(O)C(O)c1ccccc1 (centres undefined) | 50µM* | . | 8% | 18%[59 µM] | 0% | 1%
CCc1ccccc1NC(=O)c1oc(=O)c2ccccc2c1-c1ccccc1 | -4% | . | 20% | 10%[59 µM] | . | -4%
O=[N+]([O-])/C(C(Cl)=C(Cl)Cl)=C1\Nc2ccccc2O1 | 40µM* | -13% | ? | 35µM* | -16% | 50µM*
Oc1ccc2c(c1)C1CCCC1(N1CCOCC1)O2 (centres undefined) | -20% | 32µM* | ? | 8.9µM* | 50µM* | ?
CCOc1ccc(NC(=O)c2cnn(-c3ccc(C)c(C)c3)c2C2CCN(C(=O)OC(C)(C)C)CC2)cc1 | -17% | . | 32% | -18%[59 µM] | . | 2%[57.1 µM]
CN(C)c1ccc(NC(=O)C2CCCN(S(=O)(=O)c3ccccc3)C2)cc1 (centres undefined) | -23%[57.1 µM] | -23% | 12% | 8.9µM* | -2% | ?
COc1cc2c(cc1OC)C(CSc1ccccc1C(=O)O)=NC(C)(C)C2 | ? | -7% | -1% | ? | 2% | 79µM*
Cc1ncc(CCl)c2c1OC(C)(C)OC2 | ? | 14% | 49% | ? | 45µM* | 50µM*
CC(=O)Nc1ccc(NC(=O)C/C(C)=N/NC(=O)C(=O)Nc2ccc(C)c(Cl)c2)cc1 | -1% | . | 38% | 56µM* | 5% | -39%
CCCn1c(CCC(=O)O)ccc1-c1ccccc1 | 35µM* | . | ? | 5%[59 µM] | -26% | -1%
CCCCOC(=O)c1c(N)n(-c2ccc(OC)cc2OC)c2nc3ccccc3nc12 | 4% | . | 38% | -2%[59 µM] | . | 4%
CCC(Sc1ncccc1C(=O)Oc1ccccc1Cl)C(=O)Nc1ccccc1OC (centres undefined) | -15% | . | 44% | 1%[59 µM] | . | -1%
COc1ccc(-c2nnc(C3CCN(S(=O)(=O)c4cccc(Cl)c4)CC3)o2)cc1 | ? | . | 25% | 11µM* | . | -8%
CCOc1ccc(CNC(=O)C2CCN(c3nc4ccccc4nc3C(F)(F)F)CC2)cc1OC | 4% | . | 19% | 0%[59 µM] | . | 1%
CCCCCCCCCCCC[n+]1ccc2ccccc2c1 | . | . | . | ? | -27% | .
CCCCc1n[nH]c(=S)n1Cc1ccc(C)cc1 | 14µM* | 2% | -8% | 1.8µM* | -5% | -23%
COc1ccc(CCN2C(=O)CC(NC34CC5CC(CC(C5)C3)C4)C2=O)cc1OC (centres undefined) | -20% | 0% | 43% | ? | -13% | -17%
Cc1cnc(CNc2cc(-c3ccccc3C)ncn2)cn1 | . | . | . | ? | -1% | .
